Here are results for 53 compounds from ChEMBL document CHEMBL4513216, “Probing the Open Global Health Chemical Diversity Library for Multistage-Active Starting Points for Next-Generation Antimalarials” (ACS Infect Dis, 2020).

Out of some 68,000 compounds screened, about 2,700 (4%) showed an effect of 50% or more. The sample as a whole holds a higher share of strong results than the screen did.

This test relates to Plasmodium berghei. The test can be described thus: Screen against P. berghei liver stage (PbLuc), transformed with Luciferase, at 2uM. In kind it is functional, HepG2. To be noted: tested at 2 uM.
Turning to `CC(C)c1csc(C2CCCN(C(=O)Cn3ccccc3=O)C2)n1` (stereo not drawn), the INHIBITION worked out at 54.92%. As to `c1ccc(COC[C@H]2CC[C@H]3[C@H](CCN3Cc3ccccn3)O2)nc1`, the INHIBITION is 4.54%. Take `Cc1ncc(CN2CCCC(c3nc4ccccc4n3C(C)C)C2)s1` (stereo not drawn): the INHIBITION is reported as 61.57%. To `CCN1CCC(CC(=O)NCc2nc(C)cc(C)n2)CC1` belongs -28.09%.

Consider `COc1cccc2c(=O)n(CCN3CCNCC3)cnc12`, for which the INHIBITION was found to be 50.61%. To `Cc1cccc2nc(CN3CCCC3Cn3cccn3)cn12` (stereo not drawn) belongs 19.71%. Consider `Cc1cc(=O)[nH]cc1C(=O)N1Cc2ccccc2N(C)CC1C` (stereo not drawn), for which the INHIBITION is recorded as 47.59%. For the compound `CC(C)c1nc2c(n1C)CCN(CC(=O)Nc1nncs1)C2`, the INHIBITION amounted to 60.09%. `COCCN1CCC(CNC(=O)C2(c3ccc(F)cc3)CCC2)CC1`: the INHIBITION is listed as 66.2%.

`CN1CCN2C(=O)N(C3CCCCC3)C[C@H]2C1`: the INHIBITION is listed as -22.32%.

Regarding `C=c1ccoc1=C1NN=C(CNCCn2cc(C)cn2)O1`, the INHIBITION is listed as 32.63%. To `O=C(c1ccncc1)N1CCc2onc(CN3CCCC3)c2C1` belongs 37.35%; to `CNC(=O)COc1ccccc1CNCc1c(C)noc1C`, 57.75%. As for `N#CCCN1CC(O)CN(C(=O)c2cccc(C(F)(F)F)c2)CC1=O` (stereo not drawn), the figure is 24.52%; as for `COc1cc(C)c(S(=O)(=O)CC(=O)N(C)C(C)C)cc1OC`, 10.72%; as for `Cc1ccc(C(=O)N2CCC3(CCN(Cc4ccccn4)C3=O)C2)cn1` (stereo not drawn), 17.64%. As for `COc1ccc(CN2C[C@@H]3CN(Cc4cccnc4)CCO[C@@H]3C2)cc1`, the figure is 39.57%. As to `CC(C)c1noc(OCC(=O)N(C)C(C)C)n1`, the INHIBITION amounted to -6.48%. To `Cc1nc(C2CCCN2CCCc2nc3ccccc3o2)no1` (stereo not drawn) belongs 17.19%; to `O=C1CC(c2ccccc2)C2(CCN(C(=O)c3cnccn3)CC2)N1` (stereo not drawn), 20.87%; to `COc1ncnc(N(C)C)c1NC(=O)Cc1cc(F)ccc1F`, -73.79%.

In the case of `COc1ccc2c(c1)C1(CCN(Cc3ccncc3)CC1)N(C)CC2`, the INHIBITION is 32.14%. To `Cc1nc(CC(=O)N2CCC(Nc3cccnn3)CC2)cs1` belongs 3.97%; to `Cc1ccc(NC(=O)c2ccc(=O)n(CC(=O)NC3CCCC3)n2)cc1`, 50.2%. As for `CS(=O)(=O)NCCC(=O)NC1(c2ccc(F)cc2)CCCC1`, the figure is 5.17%; as for `CN(C)C(=O)C1CCC2(CCN(Cc3ccc4ccccc4n3)CC2)O1` (stereo not drawn), 23.26%; as for `CCOCCC(=O)Nc1ccnn1-c1ccc(Cl)cc1`, -24.07%.

For `c1cncc(-c2ccnn2CN2CCOCC2)c1`, the INHIBITION is listed as -31.15%. For `CCN(CCOC)C(=O)c1cc(COc2ccc3c(c2)CCCC3)on1`, the INHIBITION is reported as 29.89%.

In the case of `COc1cccc(-n2nnc(C(=O)N3CCCC(C)C3)c2C)c1` (stereo not drawn), the INHIBITION is 5.91%.

Turning to `Cc1noc(C)c1CN1CCC2(CCN(Cc3cccc(F)c3)CC2)C1`, the INHIBITION turned out to be 24.04%. For the compound `Cc1cc(C(=O)N2CCCC(n3ccnc3C)C2)c(C)s1` (stereo not drawn), the INHIBITION is -0.55%. To `OC1(CN2CCC(Cc3ncccn3)CC2)CCCCC1` belongs -9.61%. As for `CC(C)CC(CNC(=O)NCc1cc[nH]n1)N1CCOCC1` (stereo not drawn), the figure is 40.29%; as for `Cc1nc(CN2CCCN(C(=O)c3c(C)oc(C)c3C)CC2)cs1`, 59.54%. For `CN(C)CCCNC(=O)c1cnc(Cc2ccc(F)cc2)s1`, the INHIBITION amounted to -12.27%. With `CC(C)Oc1ccc(CSc2nnc(CN3CCCC3=O)o2)cc1`, the INHIBITION was 0.63%.

With `CC(C)NC(=O)O[C@H]1COCCN(c2nc3ccccc3s2)C1`, the INHIBITION was 41.93%.

Take `CCc1ccc(NS(=O)(=O)C=c2[nH]c(=O)n3cccc3c2=O)cc1`: the INHIBITION is recorded as -1.14%. As for `Nc1cc(N2CCCC(COc3ccc(F)cc3)C2)nc(N)n1` (stereo not drawn), the figure is 17.48%; as for `CCc1nnc2n1CCN(C(=O)c1cnc3c(cnn3C(C)C)c1)C2`, 24.05%; as for `O=S(=O)(Cc1c(F)cccc1Cl)NCCCN1CCCCCC1`, 53.19%. To `O=C(NCCn1ccnc1)N1CCCC1c1ccncc1` (stereo not drawn) belongs 53.33%.

Turning to `CCc1nnc(C2Cc3ccccc3CN2Cc2cc(C)no2)o1` (stereo not drawn), the INHIBITION was 56.89%. As for `O=C(Nc1cccnc1)[C@@H]1C[C@H]2OCC[C@H]2N(Cc2ccsc2)C1`, the figure is -83.74%; as for `CCn1cnnc1CNC(=O)c1ccc(Cl)cc1F`, 39.32%.

For `COc1ccc(C(C(=O)O)N2CCC(Cn3cccn3)CC2)cc1F` (stereo not drawn), the INHIBITION is given as 15.46%.

On to `CN(Cc1ccccc1)CC(O)Cn1cnc2cc(F)ccc2c1=O` (stereo not drawn), for which the INHIBITION is listed as -75.13%. On to `O=C(N1CCOCC1)N1CCc2ncnc(NC3CCC3)c2CC1`, for which the INHIBITION came out at 24.36%. To `CCc1n[nH]c(C(=O)NCCn2ccc(C)n2)c1C` belongs 16.87%; to `CCc1noc(C)c1C(=O)N1CCCN(Cc2cscn2)CC1`, -2.47%. `CCc1nnc2n1CCN(c1nc(C)cc(N(C)C)n1)C2`: the INHIBITION is listed as 62.51%. As for `CCOc1cccc(CNC(=O)c2cnn(CC)c2C(F)(F)F)c1`, the figure is 40.97%.
